According to PubChem BioAssay (Tox21):
Results filed as inconclusive are left out. Where a call stands in place of a potency, no number is given. The source made the active and inactive calls. The call rests on the fitted dose curve.

assay: p53 small molecule agonists, cell-based qHTS assay: qHTS cell viability counter screen (AID 1963581); settings: p53RE-bla HCT-116 viability, ATP luminescence, 16 h; series mostly up to 66 µM; further: nearly all actives have a fitted effect of over 45% in size
Source text: National Center for Advancing Translational Sciences [NCATS]
Division of Preclinical Innovation [DPI]
U.S. Environmental Protection Agency [EPA]
National Institutes of Environmental Health Sciences [NIEHS]
National Toxicology Program [NTP]
U.S. Food and Drug Administration [FDA]
p53, a tumor suppressor protein, is activated following cellular insult, including DNA damage and other cellular stresses. The activation of p53 regulates cell fate by inducing DNA repair, cell cycle arrest, apoptosis, or cellular senescence. The activation of p53, therefore, is a good indicator of DNA damage and other cellular stresses. The CellSensor p53RE-bla HCT-116 cell line (Invitrogen) contains a stably integrated beta-lactamase reporter gene under control of the p53 response elements. The activation of the reporter gene under culture conditions can be detected by fluorescence intensity. This cell line was used to screen the Tox21 compound library in a 1536-well plate format and to identify agonists that activate the p53 signaling pathway. The cytotoxicity of the Tox21 compound library against the p53 RE-bla HCT-116 cell line was tested in parallel by measuring the intra cellular ATP content in the same wells.
Tox21 Assay Protocol Summary:
The p53RE-bla cells were dispensed at 4,000 cells/5 ul/well in 1536-well black wall/clear bottom plates using a Multidrop dispenser. After the assay plates were incubated at a 37 C/5% CO2 incubator for 5 hours, 23 nL of compounds dissolved in DMSO, positive controls or DMSO only was transferred to the assay plate by a pin tool. The plates were incubated at 37 C for 16 hours. After 1 uL of LiveBLAzerTM B/G FRET substrate was added using a Flying Reagent Dispenser, the plates were incubated at room temperature for 2 hours, and fluorescence intensity was measured by an Envision plate reader. For cell viability readout that measures cytotoxicity, 4 ul/well of CellTiter-Glo reagent was added into the assay plates using a Flying Reagent Dispenser. After 30 min incubation at room temperature, the luminescence intensity in the plates was measured using a ViewLux plate reader.
Potency means the concentration at half of the fitted maximal effect.

Q: For `CCOC(=O)C(C)Oc1ccc(Oc2nc3ccc(Cl)cc3o2)cc1` (stereo not given), which Potency is on record?
A: The Potency was “inactive”.

Q: Which Potency does the source give for `Cc1ccc(S(=O)(=O)C(I)I)cc1` here?
A: The Potency was “inactive”.

Q: With `COC(=O)C1=C(C)NC(C)=C(C(=O)OC)C1c1ccccc1[N+](=O)[O-]` as the compound, how does the Potency read?
A: Its Potency is “inactive”.

Q: Which Potency does the source give for `CCn1nc(C(=O)O)c(=O)c2cc3c(cc21)OCO3` here?
A: The Potency was “inactive”.

Q: With `Cc1c(C)n(Cc2ccccc2)c2ccc(C(=O)OCCN(C)C)cc12` as the compound, how does the Potency read?
A: Its Potency is “inactive”.

Q: For `CC[C@H]1OC(=O)[C@H](C)[C@@H](O[C@H]2C[C@@](C)(OC)[C@@H](O)[C@H](C)O2)[C@H](C)[C@@H](O[C@@H]2O[C@H](C)C[C@H](N(C)C)[C@H]2O)[C@](C)(O)C[C@@H](C)/C(=N\OCOCCOC)[C@H](C)[C@@H](O)[C@]1(C)O`, which Potency is on record?
A: The Potency was “inactive”.

Q: Which Potency does the source give for `C=CCN(CC=C)CC=C` here?
A: The Potency was “inactive”.

Q: Which Potency does the source give for `CN(C)C(=O)Nc1ccccc1` here?
A: Its Potency is “inactive”.

Q: Which Potency does the source give for `CCC(C)[O-].CCC(C)[O-].CCOC(=O)/C=C(/C)[O-].[Al+3]` here?
A: Its Potency is “inactive”.

Q: For `O=C1CCC(=O)N1Cl`, which Potency is on record?
A: Its Potency is “inactive”.

Q: With `Cc1ccc([N+](=O)[O-])c(N)c1` as the compound, how does the Potency read?
A: The Potency was “inactive”.

Q: For `Nc1ccc2ccccc2c1S(=O)(=O)O`, which Potency is on record?
A: The Potency was “inactive”.

Q: With `CN(C)CCCN1c2ccccc2CCc2ccc(Cl)cc21` as the compound, how does the Potency read?
A: Its Potency is “inactive”.

Q: With `Cc1cccc(C)c1NC(=O)C(C)N` (stereo not given) as the compound, how does the Potency read?
A: Its Potency is “inactive”.

Q: With `O=C(O)CCCCCCCCCCCBr` as the compound, how does the Potency read?
A: Its Potency is “inactive”.

Q: With `Cc1ccc(-c2cc(C(F)(F)F)nn2-c2ccc(S(N)(=O)=O)cc2)cc1` as the compound, how does the Potency read?
A: Its Potency is “inactive”.

Q: With `CC1(C)C(=O)N(Br)C(=O)N1Br` as the compound, how does the Potency read?
A: Its Potency is “inactive”.

Q: For `CC(C)c1c(C(=O)Nc2ccccc2)c(-c2ccccc2)c(-c2ccc(F)cc2)n1CC[C@@H](O)C[C@@H](O)CC(=O)O`, which Potency is on record?
A: Its Potency is “inactive”.

Q: For `Nc1nc2ccc(OC(F)(F)F)cc2s1`, which Potency is on record?
A: The Potency was “inactive”.

Q: Which Potency does the source give for `C=C(C)C(=O)OCc1ccccc1` here?
A: The Potency was “inactive”.

Q: Which Potency does the source give for `O=Cc1ccc(O)c(O)c1O` here?
A: Its Potency is “inactive”.

Q: With `COc1nccnc1NS(=O)(=O)c1ccc(N)cc1` as the compound, how does the Potency read?
A: The Potency was “inactive”.

Q: With `COc1ccc2nc(S(=O)Cc3ncc(C)c(OC)c3C)[nH]c2c1` (stereo not given) as the compound, how does the Potency read?
A: The Potency was “inactive”.

Q: Which activity change, negative = cytotoxicity does the source give for `CN1CCN(c2cc3c(nn2)Oc2ccccc2N3C)CC1` here?
A: Its activity change, negative = cytotoxicity is -9.68% [at 13.5 µM] (inactive).

Q: Which Potency does the source give for `Oc1cc2ccccc2c2ccccc12` here?
A: Its Potency is 10.2 µM (active).

Q: With `CCCCCC` as the compound, how does the Potency read?
A: Its Potency is “inactive”.

Q: Which Potency does the source give for `CCCCNc1ccc(C(=O)OCCN(CC)CC)cc1` here?
A: Its Potency is “inactive”.

Q: Which Potency does the source give for `O=S1(=O)N=C(O)c2ccccc21` here?
A: The Potency was “inactive”.

Q: For `O=C(O)c1ccccc1C(=O)OCc1ccccc1`, which Potency is on record?
A: Its Potency is “inactive”.

Q: For `CCc1c(C)cc(N)c(CC)c1N`, which Potency is on record?
A: The Potency was “inactive”.

Q: For `COC(OC)(C(=O)c1ccccc1)c1ccccc1`, which Potency is on record?
A: The Potency was “inactive”.

Q: Which Potency does the source give for `CCO[Si](CCCSSSSCCC[Si](OCC)(OCC)OCC)(OCC)OCC` here?
A: The Potency was “inactive”.

Q: For `CCCCCCC(C)Nc1ccc(Nc2ccccc2)cc1` (stereo not given), which Potency is on record?
A: The Potency was “inactive”.

Q: For `CCN1CCN(C(=O)N[C@@H](C(=O)N[C@@H]2C(=O)N3C(C(=O)O)=C(CSc4nnnn4C)CS[C@H]23)c2ccc(O)cc2)C(=O)C1=O`, which Potency is on record?
A: Its Potency is “inactive”.

Q: With `COc1ccc(CCN(C)CCCN2CCc3cc(OC)c(OC)cc3CC2=O)cc1OC` as the compound, how does the Potency read?
A: Its Potency is “inactive”.

Q: Which Potency does the source give for `CCC(C)(CCC(C)C)C(=O)[O-].CCC(C)(CCC(C)C)C(=O)[O-].[Zn+2]` (stereo not given) here?
A: The Potency was “inactive”.

Q: For `COc1cc(C(C)=O)ccc1OCCCN1CCC(c2noc3cc(F)ccc23)CC1`, which Potency is on record?
A: The Potency was “inactive”.

Q: For `Cc1ccc(NC(=O)c2ccc(CN3CCN(C)CC3)cc2)cc1Nc1nccc(-c2cccnc2)n1`, which Potency is on record?
A: Its Potency is “inactive”.

Q: For `O=[N+]([O-])c1ccc(Nc2ccc(Nc3ccccc3)c(S(=O)(=O)O)c2)c([N+](=O)[O-])c1`, which Potency is on record?
A: The Potency was “inactive”.

Q: For `C=CC(=O)OCCOc1ccccc1`, which Potency is on record?
A: Its Potency is “inactive”.
